RGS4-Gao reg: modulates binding of RGS4 to human Galphao; Multiplexed bead flow cytometry; actives lie on both sides; binding response (% of control), % at 10 µM; 0.33% of 220,000 active; AID 1415; in the data active = binding response below about 49% or above about 150%; inactive = in between;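 also: fluorescent Galphao activated with aluminum fluoride binding bead-coupled RGS4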
Target sequence (P09471 whole entry, looked up): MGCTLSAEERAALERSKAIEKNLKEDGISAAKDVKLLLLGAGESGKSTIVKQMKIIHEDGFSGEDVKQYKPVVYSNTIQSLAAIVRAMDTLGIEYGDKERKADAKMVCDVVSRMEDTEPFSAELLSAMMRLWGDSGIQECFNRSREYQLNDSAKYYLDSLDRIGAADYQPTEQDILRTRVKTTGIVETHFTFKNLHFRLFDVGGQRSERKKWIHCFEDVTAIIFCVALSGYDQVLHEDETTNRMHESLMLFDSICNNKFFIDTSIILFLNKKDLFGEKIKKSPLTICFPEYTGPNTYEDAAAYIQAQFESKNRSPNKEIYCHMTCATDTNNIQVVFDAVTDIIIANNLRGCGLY
Avidin fluor: compound fluoresces at 488/530 nm on avidin beads; compound fluorescence 488/530 nm, flow cytometry; active compounds read high; fluorescence (KMESF) at 10 µM; 0.38% of 220,000 active; AID 1775; in the data active = fluorescence above about 47
RGS7-Gao: regulators of human RGS7-Galphao interaction | Multiplexed bead flow cytometry, RGS7-Galphao binding; actives lie on both sides | binding response (% of control), % at 10 µM | 0.35% of 220,000 active; in the data active = binding response below about 49% or above about 150%;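 also: fluorescent Galphao held in activated GDP-AlF4 state binding bead-coupled RGS7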
GSH bead fluor: compound fluoresces at 488/530 nm on GSH beads | AID 1776 | 0.25% of 190,000 active | fluorescence (KMESF) at 10 µM | GSH beads flow cytometry, compound fluorescence 488/530 nm; active compounds read high; in the data active = fluorescence above about 89;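 also: glutathione beads carrying GST-tagged Bcl family fusion proteins plus one bare bead set; values are compound well signal with DMSO vehicle wells as background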
RGS16-Gao: modulates binding between human RGS16 and Galphao | O15492+P09471 | bead-based flow cytometry RGS16-Galphao binding, fluorescence; actives lie on both sides | binding response (% of control), % at 10 µM | 0.38% of 220,000 active | AID 1441;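 also: Galphao activated by GDP with aluminum fluoride before binding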
Target sequence (O15492 whole entry, looked up): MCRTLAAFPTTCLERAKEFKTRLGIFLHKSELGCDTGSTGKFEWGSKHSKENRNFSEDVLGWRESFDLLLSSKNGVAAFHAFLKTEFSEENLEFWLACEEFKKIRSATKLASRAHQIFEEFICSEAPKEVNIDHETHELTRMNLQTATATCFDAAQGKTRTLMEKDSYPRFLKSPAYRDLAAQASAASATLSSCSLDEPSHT
Target sequence (P09471 whole entry, looked up): as the sequence (P09471 whole entry, looked up) above
RGS8-Gao reg: regulators of human RGS8-Galphao interaction; P09471; 0.34% of 220,000 active; multiplexed bead flow cytometry, RGS8-Galphao binding; actives lie on both sides; response (percent of control binding), % at 10 µM; in the data active = response below about 60% or above about 140%; inactive = in between;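 also: Galphao activated as the GDP aluminium fluoride complex binding bead-coupled RGS8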
RGS4-Gao HTS: modulates binding between human RGS4 and Galphao; 99% of 1,600 active; shares compounds with RGS16-Gao; RGS4–Galpha-o binding response, % at 10 µM; AID 1504; multiplexed bead flow cytometry, RGS–Galpha-o binding;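 also: fluorescently labeled Galpha-o bound to GDP with aluminium fluoride binding biotinylated RGS beads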
Avidin counter: biotin-avidin bead binding disruption counter-screen; shares compounds with RGS16-Gao; streptavidin beads, fluorescein-biotin binding, flow cytometry; inhibition, % at 10 µM; 1,700 tested, under 10 active; AID 1783;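 active = inhibition above 50%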;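 also: median green fluorescence of gated singlet beads compared with DMSO control wells; 0% = DMSO wells and 100% = complete loss of bead fluorescence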
RGS8-Gao single: RGS8-Galphao interaction regulation, single point confirmation | 3% of 1,700 active | bead-based flow cytometry RGS8-Galphao binding, fluorescence; actives lie on both sides | shares compounds with RGS16-Gao | binding response (% of control), % at 10 µM; in the data active = binding response below about 72% or above about 130%; inactive = in between;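 also: Galphao activated as GDP AlF4 complex before binding bead RGS8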
RGS7-Gao confirm: RGS7-Galphao interaction regulation, single point confirmation; shares compounds with RGS16-Gao; 7.8% of 1,700 active; AID 1837; bead-based flow cytometry RGS7-Galphao binding; actives lie on both sides; response (percent of control binding), % at 10 µM; in the data active = response below about 75% or above about 130%; inactive = in between;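 also: fluorescent Galphao activated with GDP and aluminum fluoride binding bead-coupled RGS7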
RGS16-Gao single: RGS16-Galphao interaction regulation, single point confirmation; shares compounds with RGS16-Gao; bead-based flow cytometry, RGS16-Galphao binding; actives lie on both sides; response (% of control binding), % at 10 µM; 4% of 1,700 active; AID 1838; in the data active = response below about 74% or above about 130%; inactive = in between;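 also: Galphao activated as the GDP aluminium fluoride complex binding bead-coupled RGS16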
RGS4-Gao single: confirmation of regulators of human RGS4-Galphao interaction; shares compounds with RGS16-Gao; RGS4-Galphao binding, multiplexed bead flow cytometry; actives lie on both sides; binding response (% of control), % at 10 µM; 4% of 1,700 active; AID 1840; in the data active = binding response below about 74% or above about 130%; inactive = in between
RGS19-Gao single: RGS19-Galphao interaction regulation, single point confirmation; shares compounds with RGS16-Gao; bead-based flow cytometry RGS19-Galphao binding; actives lie on both sides; response (percent of control binding), % at 10 µM; 5% of 1,700 active; in the data active = response below about 50% or above about 160%; inactive = in between;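 also: 100% = no compound control and 0% = blank background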
Active calls of the source: *; [ ] = another dose, or the depositor's remark. Most compounds without a hit are left out; they make up all but 1.2% or so of the library. Unless noted, no rule for the calls is given here.

CC(=O)c1c(C)[nH]c(C(=O)OCc2ccccc2F)c1C was read as RGS4-Gao reg 106, Avidin fluor 25, RGS7-Gao 105, GSH bead fluor 10, RGS16-Gao 112 and RGS8-Gao reg 109.
Cc1cccc(OCCC(=O)NCC(=O)Nc2cccc(C)c2C)c1 was read as RGS4-Gao reg 99, Avidin fluor 14, RGS7-Gao 99, GSH bead fluor 8, RGS16-Gao 92 and RGS8-Gao reg 100.
For Cc1ccc(C)c(NC(=S)N(CCN(C)C)C(C)c2ccccn2)c1 (configuration not stated) the results were RGS4-Gao reg 96, Avidin fluor 7, RGS7-Gao 105, GSH bead fluor 12, RGS16-Gao 95 and RGS8-Gao reg 99.
`CC1CCCC(C)N1C(=O)CN1C(=O)C(C)(C)Oc2ccc(C(=O)NC3CCCC3)cc21` (configuration not stated) gave GSH bead fluor 41, Avidin counter 0, RGS8-Gao single 100, RGS7-Gao confirm 102, RGS16-Gao single 101, RGS4-Gao single 101 and RGS19-Gao single 98.
For O=C1C(=O)N(Cc2ccccc2)C(=O)N1CCOc1ccccc1 the results were RGS4-Gao reg 56, Avidin fluor 7, RGS7-Gao 52, GSH bead fluor 19, RGS16-Gao 49, RGS8-Gao reg 58*, RGS4-Gao HTS 56*, Avidin counter 0, RGS8-Gao single 103, RGS7-Gao confirm 102, RGS16-Gao single 104, RGS4-Gao single 105 and RGS19-Gao single 91.
`Cc1nnc(NC(=O)CSc2nnc(Cc3ccccc3)n2Cc2ccccc2)s1` gave RGS4-Gao reg 107, RGS7-Gao 98, GSH bead fluor 41, RGS8-Gao reg 109, Avidin counter 1, RGS8-Gao single 99, RGS7-Gao confirm 45*, RGS16-Gao single 79, RGS4-Gao single 59* and RGS19-Gao single 46*.
For O=C(CC1SC(=Nc2ccc(OC(F)F)cc2)N(CCC2=CCCCC2)C1=O)Nc1ccccc1F (configuration not stated) the results were RGS4-Gao reg 89, Avidin fluor 7, RGS7-Gao 89, GSH bead fluor 3, RGS16-Gao 25*, RGS8-Gao reg 77, RGS4-Gao HTS 89*, Avidin counter 0, RGS8-Gao single 105, RGS7-Gao confirm 99, RGS16-Gao single 108, RGS4-Gao single 103 and RGS19-Gao single 104.
`COc1ccccc1NC(=O)C1=C(C)NC(=O)NC1c1cccs1` (configuration not stated) gave RGS4-Gao reg 92, Avidin fluor 9, RGS7-Gao 93, GSH bead fluor 16, RGS16-Gao 96 and RGS8-Gao reg 96.
Screening O=[N+]([O-])c1cccc(-c2nnc3ccccn23)c1 returned RGS4-Gao reg 102, RGS7-Gao inconclusive, RGS16-Gao 100 and RGS8-Gao reg 98.
`CC(=O)NC(=S)Nc1ccc2oc(=O)ccc2c1` gave RGS4-Gao reg 100, Avidin fluor 6, RGS7-Gao inconclusive, RGS16-Gao 105 and RGS8-Gao reg 102.
Screening CC1(C)CC(C2N3CC4(C)CN2CC(C)(C3)C4=O)CCO1 (configuration not stated) returned RGS4-Gao reg 115, Avidin fluor 12, RGS7-Gao 119, GSH bead fluor 22, RGS16-Gao 278, RGS8-Gao reg 147*[activator], RGS4-Gao HTS 115*, Avidin counter 0, RGS8-Gao single 101, RGS7-Gao confirm 103, RGS16-Gao single 104, RGS4-Gao single 103 and RGS19-Gao single 94.
Screening O=C(c1cccnc1Nc1ccc2c(c1)CCC2)N1CCOCC1 returned RGS4-Gao reg -3.1*, Avidin fluor -3, RGS7-Gao -1.2*, GSH bead fluor 16, RGS16-Gao -1.9*, RGS8-Gao reg 8.5*, Avidin counter -2, RGS8-Gao single 101, RGS7-Gao confirm 96, RGS16-Gao single 102, RGS4-Gao single 101 and RGS19-Gao single 101.
Screening CCn1c(C)cc(/C=C2\SC(=O)N(CC(=O)Nc3ccc(C)c(C)c3)C2=O)c1C returned RGS4-Gao reg -95*, Avidin fluor -2, RGS7-Gao -28*, GSH bead fluor 14, RGS16-Gao -95*, RGS8-Gao reg 6.0*, Avidin counter -1, RGS8-Gao single 100, RGS7-Gao confirm 92, RGS16-Gao single 97, RGS4-Gao single 98 and RGS19-Gao single 96.
`CCOC(=O)C1CCN(C(=O)CSc2ccc(Br)cc2)CC1` gave RGS4-Gao reg 111, Avidin fluor 15, RGS7-Gao 110, GSH bead fluor 14, RGS16-Gao 106 and RGS8-Gao reg 100.
Screening Clc1ccccc1Cn1nnc2c(NCCN3CCOCC3)ncnc21 returned RGS4-Gao reg 114, Avidin fluor 16, RGS7-Gao 117, GSH bead fluor 26, RGS16-Gao 234, RGS8-Gao reg 141*[activator], RGS4-Gao HTS 114*, Avidin counter 1, RGS8-Gao single 103, RGS7-Gao confirm 105, RGS16-Gao single 102, RGS4-Gao single 103 and RGS19-Gao single 91.
`CCN=C1SC(CC(=O)NCC)C(=O)N1CC` (configuration not stated) gave RGS4-Gao reg 259*[activator], Avidin fluor 74*, RGS7-Gao 213*[activator], GSH bead fluor 43, RGS16-Gao 519, RGS8-Gao reg 118, Avidin counter -1, RGS8-Gao single 99, RGS7-Gao confirm 104, RGS16-Gao single 103, RGS4-Gao single 100 and RGS19-Gao single 106.

Bioassay records as filed in PubChem BioAssay.
